Measurements: the supplement of paper PMC6555819

What follows are sequences tested on PPARg:RXRa (NR concentration 180 nM, RXRa partner concentration 90 nM) (assay: PBM binding z-score (relative to random genomic background probes); higher = stronger binding; sequences stand for … in GC…GCGATTGACAGCGTAGAATGAAGG).
In short: (§1)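 Scanned fluorescence from custom Agilent 4×180K protein-binding microarrays was regression-normalized. Binding z-scores use random background probes as reference. Ligand-free nuclear receptor dimers were incubated on the arrays for 1 h and detected with antibodies against each partner (one per run).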

Row | Sequence | PBM binding z-score
1 | CAAACTAGCTCAAAGGTCAAAGTCGAGCCAACCA | 9.32
2 | GGAACGAGGGCAAGTCGATAGCAGAGTTTGATGG | 0.928
3 | CAGCGTAGGTCAGGGCCAGTATAGGAGGAACGTT | 0.896
4 | TATTGTAGATCAACAGGAGGTTAAGAAAGATCGA | 0.641
5 | CAGCCTAGGTCAGGGCCAATATAGGAGGAACGTT | 1.37
6 | CTCGAAAAGTCGTGCTCAGGTGAGTATACCAAAC | -0.24
7 | GCGATTGGGGCAAAGCAGGTTACCATAAGGTTGG | 0.77
8 | TCGTGTAGATCAACAGGAGGTTAAGAAAGATCGA | -0.0865
9 | CCTATTAGTTTACCATAAGGGCAACCGAAGCTCG | 0.273
10 | GCTAGTCGGTCAGTAAAAGGTCACACACCGGTCG | 3.19
11 | TCTATTAGTTGAACGGCAACCGACGAGTCCGTTT | 0.133
12 | ATCTCTAAGTAACAAGTTCAGTGAAAGAGAGGAC | 0.408
13 | GCTAGTTGGTCAGTAAAAGGTCCCACACCGGTCG | -0.0473
14 | TCATATAGGTAAACGGTGAAAGTCGGTGTGGTAA | 2.41
15 | ACTAGTTGGTCAGCTGAGGTCACATACAATTCGG | 1.77
16 | CGTCCAAGGTCATAGGAGGTCAGTGAGGACAGAT | 5.58
17 | TCATATAGGTAAATGCTAGGTGAAAGTGCGATCT | 1.89
18 | TCCAGTAGGTTAGGGGCATTCAGAATGGCGTCGA | 1.87
19 | CTCGAAAGGTCGTGCTCAGGTGAGTAGACCAAAC | 2.71
20 | CCTAGTAGGTCAGGAGGTCACACACCGGATATGA | 9.01

Row | Sequence | PBM binding z-score
21 | CAAACTAGGTCACGAAAGTTCAAAGTCGAATGAC | 9.94
22 | TCTTGTAGATCAAGGGTTAAGAAAGCCGAAGCCT | 5.36
23 | TTACCAAGATGAGCTGAGGTCGTTGATCCAACTC | 0.0458
24 | CCTTACGGGTCAAGGTTATAGCGCGGGTGGTACG | 4.54
25 | TAGTCTAGGTCATGGGCCAGTATACCACGCGAAC | 7.25
26 | ATCTCTAGGTAAAAGTTCAGTCAATCCCGAGGAT | 8.25
27 | AGTCAAAGTTCACTAGGGAACGTAAGATTCAGCT | 6.45
28 | CGTCCAAGGTCATAGAAGGTCAGTGAAGACAGAT | 5.05
29 | CCAGACAGGTGACAGGTAACTCAGTCTGGTACGC | 1.37
30 | CTCGAAAGGTCGTGCTCACGTGAGTATACCAAAC | 2.9
31 | TTACCAAGGTGAGCAGAGGTCGTTGATCCAACTC | 2.17
32 | ATGTCTAGGTAAAGTTCAGTGAAAGATCGATAGA | 3.51
33 | CCGACTGGGGCACAAAGGTTACCATACCATCCGG | 4.16
34 | TATACAGGGTCAAAGGCCAGCGTACGAATGTCGA | 8.39
35 | CCTACTGGGCAATTCAGAGGTCATTGATCATATG | 0.682
36 | ACTATTAGTTGACTTGGGGCAACCGATACGACGC | 0.902
37 | CCGACTTGGGCAGAAAGGTTACCATACCATCCGG | 1.06
38 | GCTAGCACGCCATTTGGGTCACTCAATGACGGGC | 0.747
39 | TCGAGTAGGTTAGGGGCATTCAAAATGGCGTCGA | 1
40 | CCTCGGAGGACAGAAGGTCAGAGCCGTCCGCTTT | -0.186

The sequences below were run on PPARg:RXRa 270nM:90nM, anti-RXR (NR concentration 270 nM, RXRa partner concentration 90 nM) in the same assay as above.
In short: as §1

Row | Sequence | PBM binding z-score
41 | CAAACTAGCTCAAAGGTCAAAGTCGAGCCAACCA | 8.51
42 | GGAACGAGGGCAAGTCGATAGCAGAGTTTGATGG | 0.703
43 | CAGCGTAGGTCAGGGCCAGTATAGGAGGAACGTT | 0.918
44 | TATTGTAGATCAACAGGAGGTTAAGAAAGATCGA | 0.531
45 | CAGCCTAGGTCAGGGCCAATATAGGAGGAACGTT | 1.22
46 | CTCGAAAAGTCGTGCTCAGGTGAGTATACCAAAC | -0.203
47 | GCGATTGGGGCAAAGCAGGTTACCATAAGGTTGG | 0.405
48 | TCGTGTAGATCAACAGGAGGTTAAGAAAGATCGA | 1.04
49 | CCTATTAGTTTACCATAAGGGCAACCGAAGCTCG | 0.684
50 | GCTAGTCGGTCAGTAAAAGGTCACACACCGGTCG | 4.83
51 | TCTATTAGTTGAACGGCAACCGACGAGTCCGTTT | 1.87
52 | ATCTCTAAGTAACAAGTTCAGTGAAAGAGAGGAC | 0.672
53 | GCTAGTTGGTCAGTAAAAGGTCCCACACCGGTCG | 0.383
54 | TCATATAGGTAAACGGTGAAAGTCGGTGTGGTAA | 4.15
55 | ACTAGTTGGTCAGCTGAGGTCACATACAATTCGG | 1.98
56 | CGTCCAAGGTCATAGGAGGTCAGTGAGGACAGAT | 5.89
57 | TCATATAGGTAAATGCTAGGTGAAAGTGCGATCT | 3.48
58 | TCCAGTAGGTTAGGGGCATTCAGAATGGCGTCGA | 3.55
59 | CTCGAAAGGTCGTGCTCAGGTGAGTAGACCAAAC | 3.96
60 | CCTAGTAGGTCAGGAGGTCACACACCGGATATGA | 7.34

Row | Sequence | PBM binding z-score
61 | CAAACTAGGTCACGAAAGTTCAAAGTCGAATGAC | 8.29
62 | TCTTGTAGATCAAGGGTTAAGAAAGCCGAAGCCT | 6.4
63 | TTACCAAGATGAGCTGAGGTCGTTGATCCAACTC | 0.511
64 | CCTTACGGGTCAAGGTTATAGCGCGGGTGGTACG | 4.41
65 | TAGTCTAGGTCATGGGCCAGTATACCACGCGAAC | 6.37
66 | ATCTCTAGGTAAAAGTTCAGTCAATCCCGAGGAT | 8.34
67 | AGTCAAAGTTCACTAGGGAACGTAAGATTCAGCT | 6.13
68 | CGTCCAAGGTCATAGAAGGTCAGTGAAGACAGAT | 5.64
69 | CCAGACAGGTGACAGGTAACTCAGTCTGGTACGC | 1.4
70 | CTCGAAAGGTCGTGCTCACGTGAGTATACCAAAC | 3.42
71 | TTACCAAGGTGAGCAGAGGTCGTTGATCCAACTC | 2.89
72 | ATGTCTAGGTAAAGTTCAGTGAAAGATCGATAGA | 4.55
73 | CCGACTGGGGCACAAAGGTTACCATACCATCCGG | 5.34
74 | TATACAGGGTCAAAGGCCAGCGTACGAATGTCGA | 7.25
75 | CCTACTGGGCAATTCAGAGGTCATTGATCATATG | 2.06
76 | ACTATTAGTTGACTTGGGGCAACCGATACGACGC | 0.242
77 | CCGACTTGGGCAGAAAGGTTACCATACCATCCGG | 1.64
78 | GCTAGCACGCCATTTGGGTCACTCAATGACGGGC | 0.379
79 | TCGAGTAGGTTAGGGGCATTCAAAATGGCGTCGA | 1.98
80 | CCTCGGAGGACAGAAGGTCAGAGCCGTCCGCTTT | 0.948
